The structures appear in SMILES notation. Inconclusive results are not listed. A call without a number means that no potency is given here. Active and inactive are the calls of the source. The call rests on the fitted dose curve; in most records, active means well fitted cell-killing curve with a large enough effect; inconclusive means small, poorly fitted or top-dose-only effect, or effect the other way; inactive means flat fitted curve, though single readings scatter.
Potency means the concentration at half of the fitted maximal effect.

This assay can be described thus: qHTS for Inhibitors of ATXN expression: Validation of Cytotoxic Assay (AID 588349). The note with it: cytotoxicity counter-screen for ATXN expression inhibitors, cell viability; series mostly up to 57.1 µM. A digest of the protocol: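 Toxicity of test compounds toward HEK293 cells is scored from cellular ATP content measured by CellTiter Glo. Cells receive titrated doses and incubate 72 hr at 37 degrees C beforehand.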
A general note: Quantitative high-throughput screening tests each substance at several concentrations.
Turning to `COc1ccc(C(=O)NCc2cccnc2)cc1C(=O)NCc1cccnc1`, the Potency result is “inactive”.
Next, `O=c1cc(O)cc(/C=C/c2ccc(O)c(O)c2)o1`: “inactive”; `COc1cc(CC(=O)O)ccc1O`: “inactive”.
Regarding `Cc1ccc([N+](=O)[O-])cc1S(=O)(=O)N(C)C`, the Potency result was “inactive”.
Next, `Nc1ncnc2c1nc(Sc1ccc(Cl)cc1)n2[C@H]1OC2COP(=O)(O)O[C@@H]2C1O` (some centres not stated): “inactive”; `Nc1nc2c(cnn2CCc2ccccc2)c2nc(-c3ccco3)nn12`: “inactive”.
In the case of `S=C(S)N1CCCC1`, the Potency result is “inactive”.
For the compound `CC(C)NC[C@H](O)COc1ccc(CC(N)=O)cc1`, the Potency result is “inactive”.
In the case of `CC(/C=C/c1cccc(Oc2ccc(F)cc2)c1)N(O)C(N)=O` (configuration not stated) it was “inactive”; in that of `O=C(OCCN1CCOCC1)C1(c2ccccc2)CCCCC1`, “inactive”; in that of `Cc1nc2n(c(=O)c1CCN1CCC(c3noc4cc(F)ccc34)CC1)CCCC2O` (configuration not stated), “inactive”.
Next, `NC1(C(=O)O)CCc2cc(C(=O)O)ccc21` (configuration not stated): “inactive”; `CC(N)=O`: “inactive”; `O=c1oc(Cl)c(Cl)c2ccccc12`: “inactive”.
On to `Nc1ccc2c3c(cccc13)C(=O)NC2=O`, for which the Potency result is “inactive”.
Take `CN(CC[C@@H](Oc1ccc(C(F)(F)F)cc1)c1ccccc1)CC(=O)O`: the Potency entry was “inactive”.
In the case of `CCCCCCCC/C=C\CCCCCCCC(=O)NCCc1ccc(O)c(O)c1`, the Potency was 31.6 µM (active).
Take `CCCCCCC(=O)OC1CC(C)(C)NC(C)(C)C1`: the Potency result is “inactive”.
Next, `COc1cc(CNC(=O)CCCCCCC(C)C)ccc1O`: “inactive”; `N=C(N)SCCc1cnc[nH]1`: “inactive”; `CC1=C(/C=C/C(C)=C/C=C/C(C)=C\C(=O)O)C(C)(C)CCC1`: “inactive”.
As to `NC1CONC1=O` (configuration not stated), the Potency entry is “inactive”.

(Values after PubChem BioAssay (NCATS).)
